Test results reported in PubChem BioAssay (NCI).
Compounds without any hit were thinned out: in the full panel of roughly 79,000, 15% have a hit. Activity calls are given as the source filed them. No stated cut-off is given here; in the data, active means growth inhibition above about 70%; inactive means the rest.

Assays:
[1] = NCI Yeast Anticancer Drug Screen. Data for the rad50 strain (AID 155);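 further: 0% = growth of vehicle-only cultures of the same strain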; conditions: S. cerevisiae rad50 strain growth inhibition, active compounds read high
Summary of the method: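 Inhibition values express reduced yeast growth in compound-treated cultures relative to vehicle-treated controls.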

[2] = NCI Yeast Anticancer Drug Screen. Data for the mec2-1 strain (AID 157); conditions: S. cerevisiae mec2-1 strain, active compounds read high
Summary of the method: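 Mutant yeast (mec2-1) grown with compound; growth inhibition relative to vehicle control reported.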

[3] = NCI Yeast Anticancer Drug Screen. Data for the sgs1 mgt1 strain (AID 161);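 further: 0% = growth of cultures given vehicle only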; conditions: S. cerevisiae sgs1 mgt1 strain, active compounds read high
Summary of the method: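 Percent growth inhibition was derived by comparing compound-exposed mutant yeast with vehicle-exposed cultures. The strain carries alterations in DNA damage repair.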

[4] = NCI Yeast Anticancer Drug Screen. Data for the cln2 rad14 strain (AID 165);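 further: 0% = growth equal to vehicle treated cultures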; conditions: S. cerevisiae cln2 rad14 strain, active compounds read high
Summary of the method: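 Readout is yeast growth inhibition versus vehicle-treated controls, using a strain with cln2 and rad14 alterations exposed to compound.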

[5] = NCI Yeast Anticancer Drug Screen. Data for the bub3 strain (AID 167); conditions: S. cerevisiae bub3 mutant strain, active compounds read high
Summary of the method: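 Steps: expose the mutant yeast strain to compound; grow alongside vehicle-treated cultures; measure growth; express inhibition against the vehicle cultures.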

[6] = NCI Yeast Anticancer Drug Screen. Data for the mlh1 rad18 strain (AID 175); conditions: S. cerevisiae mlh1 rad18 strain growth inhibition, active compounds read high
Summary of the method: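 Genetically defined yeast (DNA repair-deficient) exposed to compounds; growth inhibition determined relative to vehicle.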

[7] = at 5.0 µM (retest, dose inferred, filed as 0.5)
[8] = at 50.0 µM (retest, dose inferred, filed as 5.0)

Measured: growth inhibition

COc1cc(C2c3cc4c(cc3C(OC3CCCCO3)C3COC(=O)C23)OCO4)cc(OC)c1OC (configuration not stated)
inactive: [1]; [7] -2% | [1]; [8] 19% | [1]; at 50.0 µM 31.9% | [2]; [7] -1% | [2]; [8] 7% | [2]; at 50.0 µM 18.6% | [3]; [7] -10% | [3]; [8] 11% | [3]; at 50.0 µM 23.4% | [4]; [7] -3% | [4]; [8] -2% | [4]; at 50.0 µM 2.35% | [5]; [7] 4% | [5]; [8] 30% | [5]; at 50.0 µM 54.4% | [6]; [7] -6% | [6]; [8] 14% | [6]; at 50.0 µM 33.9%

CC(C)(Br)C(=O)/C=C/c1ccc(Cl)cc1
inactive: [5]; [7] 38%
active: [1]; [7] 92% | [1]; [8] 100% | [1]; at 50.0 µM 99.5% | [2]; [7] 92% | [2]; [8] 100% | [2]; at 50.0 µM 99.7% | [3]; [7] 94% | [3]; [8] 99% | [3]; at 50.0 µM 99.6% | [4]; [7] 89% | [4]; [8] 100% | [4]; at 50.0 µM 99.7% | [5]; [8] 99% | [5]; at 50.0 µM 99.3% | [6]; [7] 97% | [6]; [8] 100% | [6]; at 50.0 µM 99.4%

Oc1c(Cl)cccc1-c1ccccc1
inactive: [1]; [7] 2% | [1]; [8] -5% | [1]; at 50.0 µM 20.1% | [2]; [7] -21% | [2]; [8] 0% | [2]; at 50.0 µM 12.2% | [3]; [7] 1% | [3]; [8] 10% | [3]; at 50.0 µM 36.9% | [4]; [7] 1% | [4]; [8] -14% | [4]; at 50.0 µM 1.9% | [5]; [7] 7% | [5]; [8] -4% | [5]; at 50.0 µM 4.45% | [6]; [7] -1% | [6]; [8] 8% | [6]; at 50.0 µM 67.8%

CCOC(=O)/C(=C\c1ccc(Br)cc1)C(C)=O
inactive: [1]; [7] 28% | [2]; [7] 29% | [3]; [7] 48% | [4]; [7] 34%
active: [1]; [8] 98% | [1]; at 50.0 µM 92.5% | [2]; [8] 99% | [2]; at 50.0 µM 94.2% | [3]; [8] 98% | [3]; at 50.0 µM 93.5% | [4]; [8] 98% | [4]; at 50.0 µM 92.5% | [5]; [7] 71% | [5]; [8] 99% | [5]; at 50.0 µM 92.3% | [6]; [7] 70% | [6]; [8] 99% | [6]; at 50.0 µM 91.7%

Nc1cc(Cl)ccc1SSc1ccc(Cl)cc1N
inactive: [1]; [7] 11% | [1]; [8] 58% | [1]; at 50.0 µM 49% | [2]; [7] 67% | [2]; at 50.0 µM 32.5% | [3]; [7] 46% | [3]; [8] 65% | [3]; at 50.0 µM 48.6% | [4]; [7] 22% | [4]; [8] 39% | [4]; at 50.0 µM -74.8% | [5]; [7] 58% | [5]; at 50.0 µM 50.6% | [6]; [7] 35% | [6]; [8] 51%
active: [2]; [8] 90% | [5]; [8] 98% | [6]; at 50.0 µM 73.3%

CCN1CCC(O)(/C=C/c2ccc(Cl)c(Cl)c2)C(C(=O)/C=C/c2ccc(Cl)c(Cl)c2)C1 (configuration not stated)
active: [1]; [7] 99% | [1]; [8] 99% | [1]; at 50.0 µM 99% | [2]; [7] 99% | [2]; [8] 100% | [2]; at 50.0 µM 99.4% | [3]; [7] 99% | [3]; [8] 100% | [3]; at 50.0 µM 99.5% | [4]; [7] 99% | [4]; [8] 99% | [4]; at 50.0 µM 97.8% | [5]; [7] 99% | [5]; [8] 99% | [5]; at 50.0 µM 99% | [6]; [7] 99% | [6]; [8] 97% | [6]; at 50.0 µM 98.9%

O=C(O)c1c(Br)c(Br)c(Br)c(Br)c1-c1c2ccc(=O)cc-2oc2cc(O)ccc12
active: [1]; [7] 94% | [1]; [8] 93% | [1]; at 50.0 µM 84.1% | [2]; [7] 95% | [2]; [8] 96% | [2]; at 50.0 µM 88.7% | [3]; [7] 87% | [3]; [8] 96% | [3]; at 50.0 µM 87.1% | [4]; [7] 88% | [4]; [8] 95% | [4]; at 50.0 µM 87.8% | [5]; [7] 91% | [5]; [8] 95% | [5]; at 50.0 µM 85.8% | [6]; [7] 94% | [6]; [8] 92% | [6]; at 50.0 µM 83.5%

CCN(CC)CC(O)c1c(-c2ccccc2)c(-c2ccccc2)c2n1CCC2 (configuration not stated)
inactive: [1]; [7] -4% | [2]; [7] -3% | [2]; at 50.0 µM 32% | [3]; [7] -2% | [3]; at 50.0 µM 56.7% | [4]; [7] -11% | [4]; [8] 17% | [4]; at 50.0 µM -4.75% | [5]; [7] -3% | [6]; [7] -9% | [6]; at 50.0 µM 47.6%
active: [1]; [8] 92% | [1]; at 50.0 µM 93.7% | [2]; [8] 96% | [3]; [8] 83% | [5]; [8] 90% | [5]; at 50.0 µM 92.6% | [6]; [8] 92%

Cc1ccc2sc(=S)sc2c1
active: [4]; [8] 77% | [4]; at 50.0 µM 74.2% | [5]; at 50.0 µM 95.3% | [6]; at 50.0 µM 72.3%
inactive: [1]; [7] -2% | [1]; [8] 32% | [1]; at 50.0 µM 59.5% | [2]; [7] -3% | [2]; [8] 53% | [2]; at 50.0 µM 25.4% | [3]; [7] -2% | [3]; [8] 40% | [3]; at 50.0 µM 40.4% | [4]; [7] 0% | [5]; [7] 7% | [5]; [8] 65% | [6]; [7] -19% | [6]; [8] 69%
